Reference: PubChem BioAssay (NCATS)
Results filed as inconclusive are left out. Unmarked numbers belong to inactive results. Calls of active or inactive are those of the source. Calls follow the shape of the dose curve; as a rule, active = well fitted inhibition curve with a large enough effect; inconclusive = small, poorly fitted or top-dose-only effect; inactive = flat fitted curve, though single readings scatter.

How the values were obtained:
[1] = Drug repurposing screens with cells derived from glioblastoma tumor samples (AID 1345199); conditions: GBM patient neurospheres viability, ATP luminescence, 48 h; also: nearly all actives have a fitted effect of over 40% in size
Summary of the method: (§1)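 Primary testing used CD133+ neurospheres from four GBM patients, seven concentrations, 48 h exposure and ATP-based viability; confirmation added three slower-growing patient lines.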

astro = control astrocytes; assay: as above; conditions: viability, ATP luminescence, 48 h; series mostly up to 45.9 µM
Summary of the method: as §1

[2] = at 45.9 µM (top of the series), tumour line B
[3] = at 45.9 µM (top of the series), tumour line D
[4] = at 46 µM (top of the series), tumour line A
[5] = at 46.1 µM (top of the series), tumour line C
[6] = at 20 µM (top of the series), tumour line C
[7] = at 21.2 µM (top of the series), tumour line B
[8] = at 21.2 µM (top of the series), tumour line D
[9] = at 21.3 µM (top of the series), tumour line A
% is scaled to controls: 0 for no effect and ±100 for the full control effect; potency is read from the fitted curve at half-maximal effect.

| SMILES | activity, negative = cell killing [1, 2] [%] | activity, negative = cell killing [1, 3] [%] | activity, negative = cell killing [1, 4] [%] | activity, negative = cell killing [1, 5] [%] | Potency (astro) | activity, negative = cell killing [1, 6] [%] | activity, negative = cell killing [1, 7] [%] | activity, negative = cell killing [1, 8] [%] | activity, negative = cell killing [1, 9] [%] | Potency ([1]; tumour line A) |
| --- | --- | --- | --- | --- | --- | --- | --- | --- | --- | --- |
| O=C(NNCNNC(=O)c1ccncc1)c1ccncc1 | -12 | -9.77 | -25.1 | -23 | inactive | – | – | – | – | – |
| CNC(=O)c1c(I)c(C(=O)NCC(=O)Nc2c(I)c(C(=O)O)c(I)c(C(=O)NCCO)c2I)c(I)c(N(C)C(C)=O)c1I | -2.37 | -21.2 | -7.61 | 3.32 | inactive | – | – | – | – | – |
| C=CC(=O)O | -8.62 | -6.79 | -25.8 | -0.506 | inactive | – | – | – | – | – |
| NC(=O)c1ccc[n+]([C@@H]2O[C@H](COP(=O)([O-])OP(=O)(O)OC[C@H]3O[C@@H](n4cnc5c(N)ncnc54)[C@H](O)[C@@H]3O)[C@@H](O)[C@H]2O)c1 | – | – | – | – | inactive | -16.9 | 8.41 | -3.83 | -22.7 | – |
| O=C1[O][Bi][O]c2ccccc21 | -16 | -27.4 | -26.1 | -6.82 | inactive | – | – | – | – | – |
| Cc1ncc(C[n+]2csc(CCO)c2C)c(N)n1 | – | – | – | – | inactive | -11.7 | -7.55 | 3.61 | -16.2 | – |
| COc1cc2c(cc1OC)[C@@H](c1ccccc1)CN(C)CC2 | -22 | -9.13 | – | -17.9 | inactive | – | – | – | – | 20 µM (active) |
| C[C@@H]1O[C@@H](OC[C@H]2O[C@@H](Oc3c(-c4ccc(OCCO)c(OCCO)c4)oc4cc(OCCO)cc(O)c4c3=O)[C@H](O)[C@@H](O)[C@@H]2O)[C@H](O)[C@H](O)[C@H]1O | -5.23 | -14.3 | -13.8 | -13.8 | inactive | – | – | – | – | – |
| FC(F)(F)C(F)(F)C(F)(F)C(F)(F)C(F)(F)F | 3 | -24.7 | -8.67 | -13.9 | inactive | – | – | – | – | – |
| CO/N=C(\C(=O)N[C@@H]1C(=O)N2C(C(=O)O)=C(CSc3nnnn3C)CS[C@H]12)c1csc(N)n1 | -10.5 | -9.07 | – | -27.1 | inactive | – | – | – | – | 11.2 µM (active) |
| CC(=O)[O][Al][O]C(C)=O | -5.15 | -14.6 | -26.4 | -11.8 | inactive | – | – | – | – | – |
| COC(=O)[C@@H](N)CS | 4.89 | -8.33 | -26.1 | 4.09 | inactive | – | – | – | – | – |
| O[C@@H]([C@H](O)[C@H](O)CBr)[C@H](O)CBr | -6.4 | -10.8 | -25.7 | 4.72 | inactive | – | – | – | – | – |
| CS(=O)(=O)OCC(O)C(O)COS(C)(=O)=O (stereo not given) | -10.6 | -10.3 | -29.4 | -1.32 | inactive | – | – | – | – | – |
| FC(F)OC(Cl)C(F)(F)F (stereo not given) | -4.99 | -20.2 | -34.3 | -9.7 | inactive | – | – | – | – | – |
| OC/C=C/c1ccccc1 | -6.23 | -1.36 | -12.3 | 8.18 | inactive | – | – | – | – | – |
| CCC(Oc1ccccc1)C(=O)N[C@@H]1C(=O)N2[C@@H]1SC(C)(C)[C@@H]2C(=O)O (stereo not given in full) | -4.6 | -5.25 | -9.92 | -0.932 | inactive | – | – | – | – | – |
| Nc1nc(=O)n([C@@H]2CS[C@H](CO)O2)cc1F | -1.96 | -4.58 | -12.2 | 2.71 | inactive | – | – | – | – | – |
| CC(C)[C@@H](N)C(=O)O | -4.72 | -10.1 | -15.5 | -0.187 | inactive | – | – | – | – | – |
| O=C(O)CN(CC(=O)O)CC1=CC2C(=CC1=O)Oc1cc(O)c(CN(CC(=O)O)CC(=O)O)cc1C21OC(=O)c2ccccc21 (stereo not given) | -10.9 | -10.1 | -21.2 | -24.7 | inactive | – | – | – | – | – |
